Compounds with a hit are over-represented: about 3.8% of the library has one in this group of screens.
PrPC surface inh = inhibitors of human cell surface prion protein PrPC, primary screen, cell-based, TR-FRET; Major prion protein (Homo sapiens), P04156; TR-FRET read-out; inhibition, % at 13.8 µM; 370,000 tested, 0.43% active; in the data active = inhibition above about 24%; also: 0% = median of the test wells and 100% = reference compound wells
Mtb FBA inh = Mtb FBA enzyme inhibitors, primary screen, biochemical, fluorescence, strain H37Rv. Fructose-bisphosphate aldolase (Mycobacterium tuberculosis (strain ATCC 25618 / H37Rv)), …. inhibition, % at 1 µM. AID 588726, 2011. 360,000 tested, 2.3% active. purified M. tuberculosis FBA, fluorescence read-out; in the data active = inhibition above about 27%;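 also: 0% = vehicle and 100% = reference inhibitor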
Target sequence (P9WQA3 whole entry, looked up): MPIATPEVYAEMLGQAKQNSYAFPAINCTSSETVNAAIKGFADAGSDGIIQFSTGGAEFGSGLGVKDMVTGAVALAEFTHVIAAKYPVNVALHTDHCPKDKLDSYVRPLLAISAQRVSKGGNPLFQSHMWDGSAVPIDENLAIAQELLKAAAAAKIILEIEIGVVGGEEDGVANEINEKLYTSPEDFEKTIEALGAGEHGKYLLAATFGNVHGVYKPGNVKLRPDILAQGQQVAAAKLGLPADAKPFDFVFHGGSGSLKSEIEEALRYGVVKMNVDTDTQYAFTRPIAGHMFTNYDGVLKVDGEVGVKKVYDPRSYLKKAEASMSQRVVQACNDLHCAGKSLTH
GDH-TPI counter = GDH-TPI coupling enzyme inhibitors, primary screen, artefact control for M. tuberculosis FBA inhibitor project, biochemical, absorbance, full deck | GDH-TPI coupled enzyme counterscreen, NADH absorbance | inhibition, % at 4.8 µM | 360,000 tested, 1.2% active | AID 588335, 2011; in the data active = inhibition above about 30%;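 also: 0% = DMSO wells and 100% = wells lacking the enzyme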
Mtb hypoxia rep = PubChem AID 1159583; 300,000 tested, 0.1% active; fluorescence inhibition, % (no concentration beside the values); M. tuberculosis hypoxia-regulated fluorescent reporter, fluorescence; in the data active = fluorescence inhibition mostly above about 23%, no sharp cut-off; inactive = mostly below about 17%
Yp Topo-I inh = Yersinia pestis topoisomerase I inhibitors, primary screen, biochemical, cleavage product accumulation, plate reader, single point; Y. pestis Topo-I cleavage product accumulation; 360,000 tested, 0.064% active; activity, % at 10 µM; AID 504884, 2011; in the data active = activity above about 50%, passing the limit was not always enough
PrP UTR inh = inhibition of PrP 5' UTR reporter expression. AID 488862, 2010. 340,000 tested, 0.35% active. cell-based PrP 5' UTR mRNA reporter, plate reader. inhibition, % (test concentration not listed); in the data active = inhibition above about 52%; also: 0 = median of the neutral control wells
* = called active by the depositor; x = no result shown; + = active, no number.

SMILES | PrPC surface inh | Mtb FBA inh | GDH-TPI counter | Mtb hypoxia rep | Yp Topo-I inh | PrP UTR inh
CC(Oc1ccc(Cl)cc1)C(=O)NCCN1C(=O)SC(=Cc2cccnc2)C1=O (stereo unspecified) | x | x | x | 2.8 | x | x
COc1cc(C(=O)C(=O)c2ccc(O)c(OC)c2)ccc1O | -4.1 | -1.9 | 35.3* | 3.8 | 1.2 | -1.2
N#C/C(=C\C=C\c1ccccc1)C(=O)NCc1cccnc1 | -4.1 | -2.7 | 31.1* | 1.4 | -8.0 | -10.8
COc1ccc2cc(C(=O)C3CCCN(C(=O)CSc4nnc(C)o4)C3)ccc2c1 (stereo unspecified) | -6.5 | 126.1* | 17.1 | 9.7 | 6.1 | 2.7
O=C1CCCC/C1=C\Nc1ccc(O)cc1 | -16.4 | 2.0 | 33.3* | 3.2 | -4.9 | -10.0
CCOC(=O)c1sc(NC(=O)c2ccc(=O)[nH]c2)nc1C | 0.7 | 4.4 | 30.8* | -4.5 | -4.3 | -7.6
Cc1c(C2(O)CCCCC2)[nH]c2cnccc12 | -6.4 | 127.2* | 13.0 | 9.3 | 1.6 | -5.0
COCCNC(=O)/C(C#N)=C/c1c(N2CCN(C)CC2)nc2ccccn2c1=O | -7.7 | 192.5* | 5.7 | -5.6 | -2.0 | -18.7
Cn1c(CCNC(=O)C2CCCCC2)nc2cc([N+](=O)[O-])ccc21 | -15.8 | -1.3 | 6.2 | 14.4 | -1.6 | 1.4
Cc1cc([N+](=O)[O-])nn1CC(=O)NN=Cc1ccccc1Br | x | x | x | 20.0 | x | x
COc1cccc(/C=C2\SC(=O)N(CCC(=O)N3CCC(C(=O)O)CC3)C2=O)c1 | -17.6 | -1.1 | 46.1* | x | -6.9 | -24.5
CC(C)C(NC(=O)c1ccccc1)C(=O)OCC(=O)Nc1ccc2c(c1)OCCO2 (stereo unspecified) | x | x | x | -1.1 | x | x
CCN1C(=O)[C@@H]2C(C(=O)c3cnccn3)=NN[C@@H]2C1=O | -10.5 | -0.8 | 32.4* | 8.9 | -1.9 | -20.2
N=c1c(C(=O)NCCN2CCOCC2)cc2c(=O)n3ccccc3nc2n1CCc1ccccc1 | -36.9 | 173.4* | 0.5 | x | 1.5 | -18.5
CCc1ccc(/C=C2\Oc3c(ccc(O)c3CN3CCN(CCO)CC3)C2=O)cc1 | -13.4 | -3.2 | 35.4* | 2.6 | -12.3 | 0.1
Cc1cc(C(=O)Cn2nc(C(=O)O)c3ccccc3c2=O)c(C)n1-c1ccc(OC(F)F)cc1 | 7.3 | -3.9 | -0.3 | 3.1 | 68.1* | -37.9
Cc1cc(C=NO)c(C)n1-c1ccc(Br)cc1 | x | x | x | 10.8 | x | x
CC(C)c1ccc(/C=C2\SC(N3CCOCC3)=NC2=O)cc1 | -1.7 | -0.3 | 31.7* | 4.0 | 29.1 | -29.6
O=c1ccc2[n+]([O-])c3ccc(O)cc3oc-2c1 | -6.3 | 2.4 | 5.2 | -0.2 | 396.4* | -31.5
CCN(CC)C(=O)CSc1nnc2nnc3cc(OC)ccc3n12 | -33.5 | -3.5 | 7.7 | 66.4* | -3.7 | x
Cc1ccccc1OCc1nc2ccccc2c(=O)n1N=Cc1cccc([N+](=O)[O-])c1 | x | x | x | 6.1 | x | x
COc1ccc2sc(-c3ccc(N(C)C)cc3)c(C#CC(C)(C)O)c2c1 | -0.5 | + | 22.9 | 1.8 | 1.5 | -28.1
CCCCC(CN(N=O)C(Cc1ccccc1)CN(C)N=O)N(CCc1ccccc1)N=O (stereo unspecified) | x | x | x | 3.5 | x | x
Fc1cccc(/C=N/Nc2ncnc3nc[nH]c23)c1 | -7.4 | -0.3 | 42.2* | x | 1.3 | -22.3
CN(C)CCCNc1oc(-c2ccc(Cl)cc2)nc1C#N | -2.6 | 172.7* | 17.1 | 9.1 | -6.8 | -22.6
SMILES | PrPC surface inh | Mtb FBA inh | GDH-TPI counter | Mtb hypoxia rep | Yp Topo-I inh | PrP UTR inh
CN(C)S(=O)(=O)c1ccc(-c2cn3ccccc3n2)cc1 | 10.4 | 159.8* | 7.4 | -1.3 | -2.7 | -47.3
COc1ccc(NC(=O)CN(C)C(=O)c2cccc3ccccc23)cc1 | -1.0 | 131.4* | 1.4 | 1.0 | 7.2 | -13.6
COc1ccc(CCn2c(=N)c(C(=O)NCc3ccco3)cc3c(=O)n4ccccc4nc32)cc1 | -56.7 | 7.2 | -1.2 | -2.9 | 7.1 | -10.5
COc1ccc(-c2ccc(OC)cc2C(=O)O)cc1 | -4.7 | 4.4 | -15.2 | -81.2 | 9.9 | -13.5
CCc1cccc(C)c1NC(=O)CCCSc1nc2ccccc2s1 | 9.1 | -0.6 | 3.8 | 9.0 | -4.4 | -4.7
COc1ccc(C)cc1-n1nnnc1SC(C)C(=O)NC1CCCC1 (stereo unspecified) | 0.1 | -2.2 | 0.4 | 24.8* | 3.3 | -21.9
CCSc1nnc(NC(=O)c2ccc(C)o2)s1 | -8.4 | -0.3 | 31.8* | 12.8 | -3.9 | -37.6
CCCCCn1c(-c2ccco2)nc2nc3ccccc3nc21 | -5.2 | + | 6.4 | 2.5 | 16.0 | -10.5
COc1cc(N=Nc2ccccc2C(=O)O)ccc1O | -15.9 | -15.4 | 20.0 | 48.4* | 5.0 | -11.0
CCN(CCC#N)c1ccc(/C=N/Nc2nc(C)cc(=O)[nH]2)c(C)c1 | 8.7 | 8.4 | 45.2* | x | -11.0 | -29.3
COc1ccc(NC(=O)CN(C)CC(=O)Nc2ccc(Cl)c(S(=O)(=O)N(C)C)c2)cc1 | -1.4 | 3.6 | -8.2 | 7.6 | 9.9 | -27.2
CC(C)(C)c1cc(C(=O)NN=Cc2cc3c(cc2Br)OCO3)n[nH]1 | x | x | x | -1.5 | x | x
CCc1nnc2c(N(C)S(=O)(=O)c3ccc(C)cc3)nc3ccccc3n12 | 3.7 | 2.0 | -9.6 | 4.2 | -1.8 | -0.7
Cc1cc(C)n2cc(CSc3nnc(-c4ccccc4)c(-c4ccccc4)n3)nc2n1 | 5.6 | 0.3 | -3.4 | 4.2 | 8.1 | -20.2
CCCc1cc(=O)oc2c(CN3CCCC3)c(O)ccc12 | 1.7 | x | 20.1 | x | 1.7 | -4.9
CCCn1nnc(NC(=O)c2ccccc2Cl)n1 | 0.2 | -3.5 | 4.9 | -0.8 | -3.6 | -43.4
COc1ccccc1C=NNC(=O)Cn1cnc([N+](=O)[O-])n1 | x | x | x | -0.6 | x | x
CC1CN(C(C)CO)C(=O)c2cc(NC(=O)c3ccncc3)ccc2OC1CN(C)C(=O)Nc1ccc(C(F)(F)F)cc1 (stereo unspecified) | x | x | x | 1.1 | x | x
CC(=NNC(=O)C1CC1(C)c1ccccc1)c1ccco1 (stereo unspecified) | x | x | x | 11.2 | x | x
CC(O)C(O)C(O)C(O)C=NNC(=O)c1ccccc1 (stereo unspecified) | x | x | x | 8.1 | x | x
CCC(=NNC(=O)c1cc(C2CC2)[nH]n1)c1ccccc1 | x | x | x | 5.1 | x | x
Cc1c(Cl)c(=O)oc2cc(OCC(=O)NCc3cccs3)ccc12 | -2.7 | 36.8* | 13.9 | 8.2 | -1.9 | -1.9
CC1(C)CC(=O)CC(=NNC(=O)C2CCN(S(=O)(=O)c3cccs3)CC2)C1 | x | x | x | 0.8 | x | x
Cc1ccc(-c2c(C(=O)NN=Cc3cccc(Cl)c3)nnn2-c2nonc2N)cc1 | x | x | x | -11.6 | x | x
CN(C)c1ccc(C=Nc2cc(-c3ccccc3)nn2-c2ccccc2)cc1 | x | x | x | 10.5 | x | x
COc1cc(C=NNC(=O)c2ccc(NS(=O)(=O)c3cccs3)cc2)cc(Br)c1O | 3.0 | 1.1 | 52.0* | -1.9 | -6.2 | 4.0
